Laboratory results published in PubChem BioAssay (Tox21).
Records with an inconclusive call do not appear. A call without a number means that no potency is given here. Activity calls are given as the source filed them. Unless noted, the call rests on the fitted dose curve; in most records, active means well fitted curve in the direction sought with a large enough effect in the repeat runs; inconclusive means weak or mixed curves; inactive means no such curve, though single readings can be large; an effect the other way counts as inactive or inconclusive.

Legend:
[1] = target: Estrogen receptor beta (Homo sapiens) (UniProt Q92731); experiment: qHTS assay to identify small molecule agonists of the estrogen receptor beta (ER-beta) signaling pathway (AID 1259377; active means well fitted activation curve with a large enough effect in the signal ratio in the repeat runs, not every such curve was filed as active; the % refers to the signal ratio; further: potency means the concentration at half of the fitted maximal effect)
How it was run: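 Read-out: beta-lactamase FRET fluorescence. Cell line: ER-beta-UAS-bla HEK293T in 2% charcoal-stripped FBS. Exposure: 16 hr at 37C. Substrate step: 2 h at room temperature.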

[2] = qHTS assay to identify small molecule agonists of the androgen receptor (AR) signaling pathway in the presence of an antagonist - cell viability counter screen (AID 1259379); further: nearly all actives have a fitted effect of over 25% in size; further: potency means the concentration at half of the fitted maximal effect
How it was run: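 A CellTiter-Fluor read-out measured viability of MDA-kb2 reporter cells (MMTV promoter with AR and GR response elements). Treatment: nilutamide 3.0uM final with compounds at 15 concentrations, 16 hr, 37C, 0% CO2.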

[3] = qHTS assay to identify small molecule agonists of the estrogen receptor beta (ER-beta) signaling pathway - cell viability counter screen (AID 1259380); further: nearly all actives have a fitted effect of over 30% in size; further: potency means the concentration at half of the fitted maximal effect
How it was run: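 Cells used were ER-beta-UAS-bla HEK293T in medium with 2% charcoal-stripped FBS. They were treated for 16 hr at 37C. Viability came from CellTiter-Glo luminescence.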

[4] = target: Estrogen receptor (Homo sapiens) (UniProt P03372); experiment: qHTS assay to identify small molecule agonists of the estrogen receptor alpha (ER-alpha) signaling pathway in the presence of an antagonist (AID 1259383; calls by dose curve; further: nearly all actives have a fitted effect of over 15% in size; further: potency means the concentration at half of the fitted maximal effect; on activation: top concentration of the series differs between compounds)
How it was run: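 Using VM7Luc4E2 cells seeded 24hr before treatment, antagonist ICI-182,780 (10.0nM final) was added, followed by compounds at 15 concentrations. Plates incubated 22hr; ONE-Glo luminescence quantified reporter activity.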

[5] = qHTS assay to identify small molecule agonists of the estrogen receptor alpha (ER-alpha) signaling pathway in the presence of an antagonist - cell viability counter screen (AID 1259386);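 further: cells exposed to compounds for 22 h at 37 °C before the viability read; nearly all actives have a fitted effect of over 30% in size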; further: potency means the concentration at half of the fitted maximal effect
How it was run: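 ICI-182,780 at 10.0nM final accompanies the compound titration (15 concentrations, 22hr, 37C) on VM7Luc4E2 cells. The CellTiter-Fluor fluorescence readout runs in the same wells as the luciferase assay.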

[6] = target: Progesterone receptor (Homo sapiens) (UniProt P06401); experiment: qHTS assay to identify small molecule agonists of the progesterone receptor (PR) signaling pathway (AID 1346784; calls by dose curve; further: nearly all actives have a fitted effect of over 30% in size)
How it was run: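 Compounds were tested for PR agonism in HEK 293T cells bearing a beta-lactamase gene under UAS control. Treatment lasted 16 hr at 37C; signal came from fluorescence of a FRET substrate.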

[7] = qHTS assay to identify small molecule antagonists of the progesterone receptor (PR) signaling pathway - cell viability counter screen (AID 1346798); further: nearly all actives have a fitted effect of over 50% in size; further: potency means the concentration at half of the fitted maximal effect
How it was run: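 Following a 4 hr attachment, PR-UAS-bla HEK293T cells in charcoal-stripped FBS medium were exposed to compounds with R5020 for 16 hr; CellTiter-Glo was added and luminescence read after 30 min at room temperature.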

[8] = qHTS assay to identify small molecule antagonists of the TGF-beta/Smad signaling pathway - cell viability counter screen (AID 1346824); further: nearly all actives have a fitted effect of over 50% in size
How it was run: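 SBE-bla HEK 293T cells, incubated overnight, then compound plus 0.25 ng/mL TGF-beta1 (stock added) for 5 hr at 37 C. Viability was read in the same wells by CellTiter-Glo luminescence after 30 min at room temperature.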

[9] = qHTS assay to identify small molecule agonists of the TGF-beta/Smad signaling pathway - cell viability counter screen (AID 1346829); further: top concentration of the series differs between compounds; nearly all actives have a fitted effect of over 45% in size
How it was run: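 Cytotoxicity counter screen: CellTiter-Glo luminescence (30 min, room temperature) measured in the SBE-bla HEK 293T reporter wells after 5 hr compound treatment at 37 C and the 2 hr substrate step.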

[10] = qHTS assay to identify small molecule agonists of the TGF-beta/Smad signaling pathway (AID 1346859; active means well fitted activation curve with a large enough effect in the signal ratio in the repeat runs, not every such curve was filed as active; the % refers to the signal ratio; further: series mostly up to about 77 µM)
How it was run: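 Each well held 4,000 SBE-bla HEK 293T cells incubated overnight before compound addition; 5 hr later the cleavable FRET substrate went on for 2 hr at room temperature, and fluorescence was read at two emissions.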

[11] = target: Thyrotropin-releasing hormone receptor (Homo sapiens) (UniProt P34981); experiment: qHTS assay to identify small molecule antagonists of the thyrotropin-releasing hormone receptor (TRHR) signaling pathway (AID 1346877; active means well fitted inhibition curve with a large enough effect in the repeat runs, not every such curve was filed as active; further: series mostly up to about 51 µM)
How it was run: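 Screening used HEK293 cells engineered with TRHR, with a brief 5 min room-temperature compound exposure preceding addition of TRH to 1 nM. The read-out was kinetic calcium-dye fluorescence, concentration-response from 15 doses in triplicate.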

[12] = target: Thyrotropin-releasing hormone receptor (Homo sapiens) (UniProt P34981); experiment: qHTS assay to identify small molecule agonists of the thyrotropin-releasing hormone receptor (TRHR) signaling pathway (AID 1346891; calls by dose curve; further: series mostly up to about 58 µM)
How it was run: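 Screening of agonists relied on calcium signalling in HEK293 cells expressing human TRHR: dye loading 2 h at 37 °C preceded compound addition and a 3-min fluorescence time course.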

[13] = qHTS assay to identify small molecule antagonists of the sonic hedgehog signaling (Shh) pathway (AID 1259369; calls by dose curve; further: nearly all actives have a fitted effect of over 45% in size)
How it was run: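 Conditioned medium drives Shh signalling in 3T3Gli1-Luc cells; compounds in DMSO co-applied, 24hr at 37 C, then luciferase luminescence.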

[14] = qHTS assay to identify small molecule antagonists of the estrogen receptor beta (ER-beta) signaling pathway - cell viability counter screen (AID 1259382); further: series mostly up to about 92 µM; nearly all actives have a fitted effect of over 55% in size
How it was run: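 Agonist-stimulated (1nM E2) ER-beta-UAS-bla HEK293T cells are incubated with library compounds for 16 hr at 37C. Cell viability is then assessed in the reporter-assay wells by adding CellTiter-Glo and reading luminescence after 30 min.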

[15] = target: Progesterone receptor (Homo sapiens) (UniProt P06401); experiment: qHTS assay to identify small molecule antagonists of the progesterone receptor (PR) signaling pathway (AID 1346795; active means well fitted inhibition curve with a large enough effect in the signal ratio in the repeat runs, not every such curve was filed as active; the % refers to the signal ratio; further: potency means the concentration at half of the fitted maximal effect)
How it was run: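 In HEK293T cells bearing the PR-UAS-bla reporter, compound effects on promegestone-driven (1 nM) beta-lactamase expression are assessed after 16 hr using a fluorescent FRET substrate incubated 2 hr at room temperature.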

[16] = target: Thyrotropin receptor (Homo sapiens) (UniProt P16473); experiment: qHTS assay to identify small molecule antagonists of the thyroid stimulating hormone receptor (TSHR) signaling pathway (AID 1259385; calls by dose curve; further: nearly all actives have a fitted effect of over 20% in size; further: potency means the concentration at half of the fitted maximal effect)
How it was run: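 TSHR-HEK293 cells (800/well) plated 18 h, then compounds with Ro20-1724 and TSH at 1.5 ng/mL final, 30 min at room temperature. cAMP quantified by HTRF (cAMP-d2/anti-cAMP-cryptate, 1 h); 15 concentrations in triplicate.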

[17] = qHTS assay to identify small molecule agonists of the progesterone receptor (PR) signaling pathway - cell viability counter screen (AID 1346799; calls by dose curve; further: nearly all actives have a fitted effect of over 45% in size)
How it was run: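 Here, 3,000 PR-UAS-bla HEK293T cells per well were treated with compounds for 16 hr after a 6 hr preincubation at 37C and 5% CO2; cell viability is the CellTiter-Glo luminescence signal.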

[18] = qHTS assay to identify small molecule agonists or antagonists of the thyroid stimulating hormone receptor (TSHR) signaling pathway - wild type cell line counter screen (AID 1259384; calls by dose curve)
How it was run: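 Wild-type Hek293 cells, 800/well, 18 h at 37C, then compound with Ro20-1724 for 30 min RT. cAMP by HTRF (cAMP-d2/anti-cAMP cryptate), 1 h RT, fluorescence read. 15 concentrations, triplicates.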

[19] = target: Estrogen receptor beta (Homo sapiens) (UniProt Q92731); experiment: qHTS assay to identify small molecule antagonists of the estrogen receptor beta (ER-beta) signaling pathway (AID 1259378; active means well fitted inhibition curve with a large enough effect in the signal ratio in the repeat runs, not every such curve was filed as active; the % refers to the signal ratio; further: potency means the concentration at half of the fitted maximal effect)
How it was run: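 ER-beta-UAS-bla HEK293T cells in 2% charcoal-stripped FBS medium treated with compound plus 1nM final 17-beta-estradiol for 16 hr at 37C. Beta-lactamase reporter read by FRET substrate fluorescence after 2 hours at room temperature.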

[20] = target: Androgen receptor (Homo sapiens) (UniProt P10275); experiment: qHTS assay to identify small molecule agonists of the androgen receptor (AR) signaling pathway in the presence of an antagonist (AID 1259381; calls by dose curve; further: nearly all actives have a fitted effect of over 15% in size)
How it was run: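 Using human MDA-kb2 cells with an MMTV promoter–luciferase construct (AR and GR response elements), agonist activity is scored under 3.0uM nilutamide (final) co-treatment; 16hr incubation, 37C, luminescence readout via ONE-Glo.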

Chain of Androgen receptor (Homo sapiens) (P10275 whole entry, looked up): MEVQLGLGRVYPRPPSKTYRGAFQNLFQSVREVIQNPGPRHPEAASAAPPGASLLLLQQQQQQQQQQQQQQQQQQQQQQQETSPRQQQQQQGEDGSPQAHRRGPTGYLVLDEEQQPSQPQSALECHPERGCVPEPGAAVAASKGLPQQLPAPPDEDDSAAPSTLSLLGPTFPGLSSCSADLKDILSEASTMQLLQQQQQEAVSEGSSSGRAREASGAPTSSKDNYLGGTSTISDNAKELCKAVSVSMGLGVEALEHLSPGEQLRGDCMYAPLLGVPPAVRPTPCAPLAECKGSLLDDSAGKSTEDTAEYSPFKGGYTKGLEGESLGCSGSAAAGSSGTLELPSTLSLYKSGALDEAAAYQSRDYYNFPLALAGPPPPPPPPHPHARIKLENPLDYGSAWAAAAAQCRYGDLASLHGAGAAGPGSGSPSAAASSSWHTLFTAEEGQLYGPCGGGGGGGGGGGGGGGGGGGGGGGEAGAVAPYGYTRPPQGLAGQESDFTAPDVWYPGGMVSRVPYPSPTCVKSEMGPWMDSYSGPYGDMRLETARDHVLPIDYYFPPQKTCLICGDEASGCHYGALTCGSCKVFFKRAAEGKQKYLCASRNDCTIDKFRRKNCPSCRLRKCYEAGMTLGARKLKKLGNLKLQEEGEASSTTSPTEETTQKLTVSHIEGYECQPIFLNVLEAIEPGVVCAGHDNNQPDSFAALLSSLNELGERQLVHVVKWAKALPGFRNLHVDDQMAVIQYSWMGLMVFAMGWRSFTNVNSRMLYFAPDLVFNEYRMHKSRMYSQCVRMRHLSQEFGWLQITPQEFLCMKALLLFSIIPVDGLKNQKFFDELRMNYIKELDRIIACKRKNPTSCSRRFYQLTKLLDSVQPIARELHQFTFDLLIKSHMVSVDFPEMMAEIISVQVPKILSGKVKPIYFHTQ
Chain of Thyrotropin receptor (Homo sapiens) (P16473 whole entry, looked up): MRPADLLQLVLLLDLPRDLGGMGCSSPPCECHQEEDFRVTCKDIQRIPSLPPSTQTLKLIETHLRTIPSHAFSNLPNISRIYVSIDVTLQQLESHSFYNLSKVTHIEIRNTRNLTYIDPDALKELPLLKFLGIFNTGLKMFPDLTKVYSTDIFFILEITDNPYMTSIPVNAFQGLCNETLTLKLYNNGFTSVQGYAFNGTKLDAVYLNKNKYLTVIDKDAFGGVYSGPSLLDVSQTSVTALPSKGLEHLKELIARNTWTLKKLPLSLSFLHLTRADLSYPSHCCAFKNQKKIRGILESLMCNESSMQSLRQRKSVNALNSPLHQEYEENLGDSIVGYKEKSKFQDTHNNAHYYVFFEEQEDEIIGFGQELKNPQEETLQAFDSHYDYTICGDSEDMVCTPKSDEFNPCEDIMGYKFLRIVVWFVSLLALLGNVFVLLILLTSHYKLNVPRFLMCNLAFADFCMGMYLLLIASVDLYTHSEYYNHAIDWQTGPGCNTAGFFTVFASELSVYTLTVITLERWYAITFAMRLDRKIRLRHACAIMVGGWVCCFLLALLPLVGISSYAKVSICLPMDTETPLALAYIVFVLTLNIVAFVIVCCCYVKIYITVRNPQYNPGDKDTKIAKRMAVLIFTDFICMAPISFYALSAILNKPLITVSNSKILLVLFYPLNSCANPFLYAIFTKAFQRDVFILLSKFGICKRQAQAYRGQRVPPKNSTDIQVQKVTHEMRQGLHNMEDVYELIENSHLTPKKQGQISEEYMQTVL
Chain of Progesterone receptor (Homo sapiens) (P06401 whole entry, looked up): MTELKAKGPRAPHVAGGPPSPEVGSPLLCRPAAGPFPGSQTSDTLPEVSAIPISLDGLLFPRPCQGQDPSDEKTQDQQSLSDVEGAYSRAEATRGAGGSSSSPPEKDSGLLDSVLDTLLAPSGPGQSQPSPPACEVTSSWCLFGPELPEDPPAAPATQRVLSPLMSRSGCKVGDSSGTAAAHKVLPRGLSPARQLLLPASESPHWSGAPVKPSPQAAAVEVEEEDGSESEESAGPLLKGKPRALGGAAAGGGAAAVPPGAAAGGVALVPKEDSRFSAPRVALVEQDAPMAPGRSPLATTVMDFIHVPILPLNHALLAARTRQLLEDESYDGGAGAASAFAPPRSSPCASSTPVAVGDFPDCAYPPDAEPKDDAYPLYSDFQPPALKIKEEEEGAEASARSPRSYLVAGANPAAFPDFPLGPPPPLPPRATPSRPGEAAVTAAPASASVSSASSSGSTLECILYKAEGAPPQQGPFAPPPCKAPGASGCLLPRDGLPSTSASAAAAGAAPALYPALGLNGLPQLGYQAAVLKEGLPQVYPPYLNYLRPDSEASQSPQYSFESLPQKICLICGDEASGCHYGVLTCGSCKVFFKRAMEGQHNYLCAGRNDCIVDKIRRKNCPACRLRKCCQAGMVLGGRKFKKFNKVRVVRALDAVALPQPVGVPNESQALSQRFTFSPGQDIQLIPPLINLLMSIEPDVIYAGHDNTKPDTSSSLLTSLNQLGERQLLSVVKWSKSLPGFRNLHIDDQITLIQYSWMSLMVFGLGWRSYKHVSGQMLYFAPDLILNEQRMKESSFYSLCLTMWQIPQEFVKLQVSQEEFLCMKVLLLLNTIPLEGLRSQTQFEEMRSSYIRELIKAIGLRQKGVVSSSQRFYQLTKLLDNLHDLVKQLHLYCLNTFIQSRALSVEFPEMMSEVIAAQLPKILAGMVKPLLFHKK
Chain of Estrogen receptor beta (Homo sapiens) (Q92731 whole entry, looked up): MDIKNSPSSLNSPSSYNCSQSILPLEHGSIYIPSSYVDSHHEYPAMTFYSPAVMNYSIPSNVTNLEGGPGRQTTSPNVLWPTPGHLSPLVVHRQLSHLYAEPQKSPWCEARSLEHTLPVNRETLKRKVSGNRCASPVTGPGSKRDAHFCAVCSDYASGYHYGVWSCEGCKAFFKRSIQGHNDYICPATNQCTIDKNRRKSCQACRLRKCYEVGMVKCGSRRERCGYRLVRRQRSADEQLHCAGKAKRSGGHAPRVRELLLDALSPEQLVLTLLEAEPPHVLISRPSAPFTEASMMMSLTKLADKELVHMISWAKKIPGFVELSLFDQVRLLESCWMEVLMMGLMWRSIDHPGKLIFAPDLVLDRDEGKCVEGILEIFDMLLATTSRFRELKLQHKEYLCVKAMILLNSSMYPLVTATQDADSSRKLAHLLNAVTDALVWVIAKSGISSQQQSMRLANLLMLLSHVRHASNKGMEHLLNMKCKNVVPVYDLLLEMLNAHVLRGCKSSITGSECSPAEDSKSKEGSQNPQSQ
Chain of Estrogen receptor (Homo sapiens) (P03372 whole entry, looked up): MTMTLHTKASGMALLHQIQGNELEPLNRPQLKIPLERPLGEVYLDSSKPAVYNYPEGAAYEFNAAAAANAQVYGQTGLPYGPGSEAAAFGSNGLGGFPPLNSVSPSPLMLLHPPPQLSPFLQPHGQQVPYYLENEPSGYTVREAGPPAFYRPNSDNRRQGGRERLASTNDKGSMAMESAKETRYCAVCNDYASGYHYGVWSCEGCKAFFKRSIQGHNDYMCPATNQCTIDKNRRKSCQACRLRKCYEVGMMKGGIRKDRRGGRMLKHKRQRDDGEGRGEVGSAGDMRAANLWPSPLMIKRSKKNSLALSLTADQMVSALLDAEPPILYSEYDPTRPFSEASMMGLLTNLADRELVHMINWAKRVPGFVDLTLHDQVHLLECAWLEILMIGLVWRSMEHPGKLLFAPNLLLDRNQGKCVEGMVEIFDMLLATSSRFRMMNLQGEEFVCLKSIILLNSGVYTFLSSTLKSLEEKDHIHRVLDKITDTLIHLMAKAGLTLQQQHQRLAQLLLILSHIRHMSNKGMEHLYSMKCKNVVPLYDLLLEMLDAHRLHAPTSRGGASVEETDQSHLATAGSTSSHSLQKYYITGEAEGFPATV
Chain of Thyrotropin-releasing hormone receptor (Homo sapiens) (P34981 whole entry, looked up): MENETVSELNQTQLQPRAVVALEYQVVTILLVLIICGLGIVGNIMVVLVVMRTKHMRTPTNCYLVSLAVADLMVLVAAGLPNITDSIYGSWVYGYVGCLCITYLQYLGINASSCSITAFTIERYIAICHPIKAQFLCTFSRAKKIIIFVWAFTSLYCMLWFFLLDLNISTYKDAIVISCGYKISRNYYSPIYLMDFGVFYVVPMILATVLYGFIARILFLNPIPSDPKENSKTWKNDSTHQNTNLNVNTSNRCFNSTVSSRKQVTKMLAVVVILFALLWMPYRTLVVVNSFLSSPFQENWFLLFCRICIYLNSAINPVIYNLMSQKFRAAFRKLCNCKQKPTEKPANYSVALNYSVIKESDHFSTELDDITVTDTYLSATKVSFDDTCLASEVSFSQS

SMILES | Potency [1] | Potency [2] | Potency [3] | Potency [4] | Potency [5] | outcome [6] | Potency [7] | Potency [8] | Potency [9] | outcome [10] | outcome [11] | Potency [12] | Potency [13] | Potency [14] | Potency [15] | Potency [16] | Potency [17] | Potency [18] | Potency [19] | Potency [20]
CC(=O)CC(=O)c1ccccc1 | inactive | inactive | inactive | inactive | inactive | inactive | inactive | inactive | inactive | inactive | inactive | inactive | – | – | – | – | – | – | – | –
COc1ccc2[nH]c(S(=O)Cc3ncc(C)c(OC)c3C)nc2n1 (stereo not given) | – | – | – | inactive | inactive | inactive | – | inactive | inactive | inactive | inactive | inactive | inactive | inactive | inactive | – | – | – | – | –
CN(C)C/C=C(/c1ccc(Br)cc1)c1cccnc1 | – | inactive | inactive | – | inactive | inactive | – | inactive | inactive | inactive | inactive | inactive | – | inactive | inactive | inactive | inactive | – | – | –
O=C1c2cccc(O)c2C(=O)c2c(O)cc(CO)cc21 | – | – | – | inactive | – | inactive | inactive | inactive | inactive | inactive | inactive | inactive | inactive | inactive | inactive | inactive | inactive | inactive | – | –
O=C(Nc1ccccc1)OCC(CN1CCCCC1)OC(=O)Nc1ccccc1 (stereo not given) | inactive | inactive | 26.6 µM (active) | inactive | inactive | inactive | inactive | inactive | inactive | inactive | inactive | inactive | – | – | 23.7 µM (active) | 18.8 µM (active) | inactive | inactive | 26.6 µM (active) | –
Oc1ccc(Cc2ccccc2)cc1 | – | – | – | – | inactive | – | – | inactive | inactive | inactive | inactive | inactive | – | inactive | 22.5 µM (active) | inactive | – | inactive | – | –
CCOC(=O)C1=C(C)NC(C)=C(C(=O)OC)C1c1cccc([N+](=O)[O-])c1 (stereo not given) | inactive | inactive | inactive | inactive | inactive | inactive | – | inactive | inactive | inactive | inactive | inactive | – | – | – | inactive | – | inactive | inactive | –
CC(C)NCC(O)c1cc(O)cc(O)c1 (stereo not given) | – | – | – | – | inactive | inactive | inactive | inactive | inactive | inactive | – | – | inactive | inactive | inactive | inactive | inactive | – | – | –
OCC1CC2CC1C1CCC(CO)C21 (stereo not given) | – | – | – | inactive | inactive | inactive | – | inactive | inactive | inactive | – | – | inactive | – | – | inactive | – | inactive | – | –
Oc1ccc2c(c1)OCO2 | – | – | inactive | inactive | – | – | – | inactive | inactive | inactive | – | – | – | inactive | – | inactive | inactive | inactive | – | –
C[C@@H](C1=C(CCN(C)C)Cc2ccccc21)c1ccccn1 | – | inactive | – | – | inactive | inactive | – | inactive | inactive | inactive | – | – | – | inactive | inactive | inactive | inactive | inactive | – | –
NC(N)=N/N=C/c1c(Cl)cccc1Cl | – | – | 29.8 µM (active) | inactive | 15 µM (active) | inactive | – | inactive | inactive | inactive | inactive | inactive | – | – | inactive | inactive | – | inactive | – | inactive
CC(Cc1cccc(C(F)(F)F)c1)NCCOC(=O)c1ccccc1 (stereo not given) | – | inactive | – | – | inactive | inactive | – | inactive | inactive | inactive | – | – | – | inactive | inactive | inactive | inactive | – | – | –
CC/C(=C\C(=N/O)C(N)=O)C(C)[N+](=O)[O-] (stereo not given) | inactive | inactive | inactive | inactive | inactive | inactive | – | inactive | inactive | inactive | inactive | inactive | – | inactive | inactive | inactive | inactive | inactive | – | –
CN(C)CC/C=C1\c2ccccc2COc2ccccc21 | – | – | 26.6 µM (active) | – | inactive | – | – | inactive | inactive | inactive | inactive | inactive | – | – | inactive | 29.8 µM (active) | – | – | – | inactive
CCCCc1cc2ccccc2c(OCCN(C)C)n1 | – | inactive | – | – | inactive | inactive | – | inactive | inactive | inactive | inactive | inactive | – | – | – | inactive | inactive | inactive | – | –
CCOc1ccc2[nH]cc(C(=O)NCc3ccccc3)c(=O)c2n1 | – | inactive | inactive | inactive | inactive | inactive | – | inactive | inactive | inactive | inactive | inactive | – | – | inactive | inactive | – | inactive | – | –
CN(C)CC[C@@H](c1ccc(Br)cc1)c1ccccn1 | – | – | – | inactive | inactive | inactive | 2.66 µM (active) | inactive | – | inactive | – | – | inactive | inactive | inactive | – | inactive | – | – | –
CNCC[C@@H](Oc1ccccc1C)c1ccccc1 | – | inactive | – | inactive | inactive | – | – | inactive | inactive | inactive | – | – | – | – | – | – | – | inactive | – | inactive
COC(=O)C(C)=O | – | – | – | inactive | inactive | – | inactive | inactive | inactive | inactive | inactive | inactive | inactive | inactive | inactive | inactive | inactive | inactive | – | –
Cc1nc2ccccc2n1Cc1ccc(Cl)cc1 | – | 4.22 µM (active) | – | inactive | 13.3 µM (active) | inactive | – | inactive | inactive | inactive | – | – | – | inactive | 13.3 µM (active) | – | – | – | – | –
O=C(c1ccc(O)cc1)c1ccc(O)cc1 | 6.11 µM (active) | inactive | inactive | 21.7 µM (active) | inactive | inactive | – | inactive | inactive | inactive | inactive | inactive | – | inactive | 48.6 µM (active) | inactive | – | – | – | inactive
